# Source: PubChem
# Her2 expr inh – lowers expression of human Her2 kinase | hit rate 0.69% among 65,000 | SKBR-3 HER2 protein level, AlphaScreen, 18-24 h; hits give low values | P04626 | HER2 level % of control, % at 10 µM | AID 645;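 active = HER2 level under 5% of the carrier-only control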;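 note: 100% = DMSO carrier and 0% = 500 nM PU-H71 HSP90 inhibitor; lower value means stronger loss of Her2 protein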
# PLAP activator – human PLAP activation | activation fold at 20 µM | purified PLAP enzyme, luminescent substrate read-out; hits give high values | P05187 | hit rate 1.2% among 96,000; in the data active = activation fold above about 2
# M1 agonist – activates the M1 muscarinic receptor. CHO-M1 cells, Fluo-4 calcium fluorescence, agonist mode; hits give high values. B-score at 10 µM. hit rate 3% among 64,000. AID 626;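 active = fluorescence rise, raw or as B-score row- and column-corrected plate score, outside the 99.7% band of its plate's samples, either direction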
# Cav32 inh – inhibitors of human Cav3.2 T-type calcium channel; O95180; Cav3.2-expressing cells, Fluo-4 calcium fluorescence FDSS; hits give low values; AID 449739; hit rate 4% among 100,000; B-score at 10 µM;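 active = single-dose well whose peak fluorescence ratio is a statistical outlier from its plate by either plate-standardised score or position-corrected B-score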
# M1 antagonist – blocks the rat M1 muscarinic receptor response to acetylcholine; P08482; CHO-M1 cells, Fluo-4 calcium, ACh EC80 antagonist mode; hits give low values; B-score at 10 µM; hit rate 3.4% among 64,000; AID 628;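 active = calcium fluorescence response, raw or row-and-column corrected B-score, differing from the plate sample mean either way at a set confidence level, mostly lower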
# * marks the source's active call; other numbers are inactive results; . = no result given. Sampled rows, rich in hits. Any-hit rate of the full collection: about 7.9%.
SMILES,Her2 expr inh,PLAP activator,M1 agonist,Cav32 inh,M1 antagonist
CC[C@@]1(O)C(=O)OCc2c1cc1n(c2=O)Cc2cc3c(CN(C)C)c(O)ccc3nc2-1,.,.,.,-6.3*,.
Cc1noc(C)c1CSc1nc2sc(C)c(C)c2c(=O)n1C1CCCC1,100,1,-0.69,-5.8*,0.29
CCCn1nc([N+](=O)[O-])c(C(C#N)c2nc3ccccc3s2)c(Cl)c1=O (stereo not given),.,1.2,.,-4.4*,.
Cc1occc1C(=O)Nc1cccc(C(=O)NCc2ccccc2)c1,76,1,-1.8,-3.8*,1.3
COc1ccc2[nH]c3c(c2c1)CCNC3=O,.,.,.,0.84,.
COCCNC(=O)c1c(N)n(-c2cccc(C)c2)c2nc3ccccc3nc12,64,1.6,0.017,-6.1*,-0.36
COc1ccc(-n2nnnc2-c2cccc(OC)c2)cc1,69,0.9,0.84,-2.7,1.3
COCc1[nH][nH]c(=O)c1C=Nc1ccc(Cl)cc1,.,1.7,.,0.44,.
COc1ccc(C)cc1N(CC(N)=O)S(=O)(=O)c1ccc(C)cc1,110,1.2,.,.,.
COc1ccc(S(=O)(=O)N2CCN(CC(=O)Nc3cc(OC)cc(OC)c3)CC2)cc1,66,1.1,-0.82,.,0.07
COc1ccc(C(=O)/C(=C\c2ccco2)N2C=CC=CC2=C(C#N)C#N)cc1,.,1.1,.,-6.8*,.
COC(=O)c1nn(-c2c(C)n(C)n(-c3ccccc3)c2=O)cc1O,122,0.8,0.61,-0.15,-0.86
CCNC(=O)/C(=C/c1ccco1)NC(=O)/C=C/c1ccccc1,.,1.1,.,0.0053,.
N#Cc1nc(COc2ccccc2)oc1N1CCC(Cc2ccccc2)CC1,132,1,-0.24,-5.6*,-0.41
Cc1ccc(Cn2nc(C)c(NC(=O)c3cc(-c4ccc5c(c4)OCO5)on3)c2C)cc1,66,1.1,-0.42,-5.3*,-0.78
COc1ccc(OC)c(NC(=O)Cn2cc(C(=O)c3ccco3)c3ccccc32)c1,92,1,0.39,-2.1,0.51
O=C(NCC1CCCO1)c1ccccc1NC(=O)c1cccc2ccccc12 (stereo not given),.,0.9,.,0.38,.
O=C(Nc1ccc(N2CCCCC2)c(Cl)c1)c1ncn[nH]1,98,1.4,0.0078,-0.18,1.3
CCOC(=O)N1CCN(C(=O)CS(=O)(=O)c2cn(Cc3ccccc3Cl)c3ccccc23)CC1,.,1.2,.,0.13,.
CC(C)(C)c1cc(C(F)(F)F)nc(SCCCNC(=O)c2ccco2)n1,76,1.5,0.73,-4.6*,0.51
OC(CNCc1ccccc1)(c1ccc(F)cc1)c1ccc(F)cc1,.,0.7,.,-2.7,.
Cc1ccc(SCC(=O)NC(=O)NCc2ccco2)cc1C,.,0.8,.,-6.6*,.
CCOC(=O)N1CCN(CCC(=O)Nc2ccc(C)cc2)CC1,75,1,.,0.51,.
CCOc1ccccc1OCCOc1ccccc1OC(C)C,.,0.8,.,-5.4*,.
Cc1ccc(S(=O)(=O)NCCc2ccccc2)cc1,.,0.6,.,-2.4,.
SMILES,Her2 expr inh,PLAP activator,M1 agonist,Cav32 inh,M1 antagonist
COc1ccc(OC)c(NC(=O)C(CC(=O)O)NCc2ccco2)c1 (stereo not given),94,1.1,-0.38,-0.54,0.064
Cc1ccc(S(=O)(=O)NC(CC(=O)NCC2CCCO2)c2ccco2)cc1 (stereo not given),111,0.9,-0.11,0.25,0.4
Cc1ccc(-c2nn3c(C)nnc3s2)cc1NC(=O)c1cccs1,59,1.3,-0.67,0.22,0.16
O=C(CC(NS(=O)(=O)c1ccc(Cl)cc1)c1ccco1)N1CCc2ccccc21 (stereo not given),.,0.9,.,-4.3*,.
O=[N+]([O-])c1ccc2nc(SCc3ccccc3Cl)sc2c1,.,0.3,.,-4.1*,.
CSCCC(NS(=O)(=O)c1ccc(Cl)cc1)C(=O)OCC(=O)N(C(C)C)C(C)C (stereo not given),.,1.4,.,-3.4*,.
CC(C)OCCCN1CN(S(=O)(=O)c2cccc(Cl)c2)c2nc3ccccc3nc21,.,1.2,.,-2,.
Cc1ccsc1C(=O)NNC(=S)NCC(C)C,.,2.2*,.,0.46,.
Cc1cc(Br)ccc1NCc1ccccn1,.,0.9,.,-0.12,.
Cc1c(NC(=O)/C=C/c2cn(-c3ccccc3)nc2-c2ccccc2)c(=O)n(-c2ccccc2)n1C,.,0.9,.,-4.5*,.
c1ccc(Cc2nnc3n2CCCCC3)cc1,87,0.9,-0.51,-1.3,-0.11
O=C(O)CN(Cc1ccccc1)S(=O)(=O)c1ccc(F)cc1,88,1.1,-0.41,-0.6,0.033
O=C(Nc1cccc2nsnc12)c1ccc(-c2cccc(Cl)c2)o1,.,1,.,-0.23,.
CCOc1ccc(C2C(C#N)=C(N)SC(N)=C2C#N)cc1OC,97,1.9,64*,-0.15,1
CCc1nn(C(C)C(=O)NC(C)CCc2ccco2)c(=O)c2cc3occc3n12 (stereo not given),83,1.4,-0.29,0.11,0.46
C=CCc1ccc(OCC(O)COc2ccc(CC=C)cc2OC)c(OC)c1,.,2*,.,-8.9*,.
CC(C)(CNC(=O)c1cccs1)CNC(=O)c1cccs1,102,1.2,-0.26,-0.44,0.0074
COc1cc2[nH]c3c(N4CCN(c5ccc(Cl)cc5)CC4)ncnc3c2cc1OC,56,0.9,-0.04,1.3,0.14
COCC(=O)n1nc(NCc2ccc(OC)cc2)nc1NCc1ccc(OC)cc1,76,1.3,0.82,-8.9*,1.2
CC(C)N1CC2(c3ccccc3)CN(C(C)C)CC(c3ccccc3)(C1)C2=O,.,1,.,-3.4*,.
O=C(CCCSc1ccccc1)Nc1nc(-c2ccccn2)cs1,.,1.6,.,-6.3*,.
CC(=O)c1sc(-c2c(C)nc3sccn23)nc1C1CCCC1,78,0.9,0.98,.,0.19
Cn1ccnc1C(O)c1cc(C(C)(C)C)c(O)c(C(C)(C)C)c1 (stereo not given),99,2.2*,0.065,0.65,-1.4
Cc1ccc(N2C(=O)N(CC(=O)C(C)(C)C)c3ccccc3S2(=O)=O)cc1,.,.,.,-2.6,.
Cn1c(=O)c2c(nc(Br)n2Cc2c(F)cccc2Cl)n(C)c1=O,104,0.9,0.13,.,1.2
SMILES,Her2 expr inh,PLAP activator,M1 agonist,Cav32 inh,M1 antagonist
CCCN=C(C)c1c(-c2ccccc2)[nH]n(-c2nc3ccccc3s2)c1=O,.,0.8,.,0.6,.
N#Cc1ccc(CSc2nnc(-c3cccc(S(=O)(=O)N4CCCCC4)c3)o2)cc1,96,0.9,-2.3,-7.5*,0.008
CON1C(=O)C(=O)N(OC)C(C)(C)C1C (stereo not given),.,0.8,.,-2.7,.
CCOC(=O)C1CCCN(c2nc3ccccc3nc2C(C#N)C(=O)OCC)C1 (stereo not given),79,1.2,0.81,-1.1,-0.72
OCCn1c(-c2ccc3c(c2)OCO3)csc1=Nc1ccccc1,78,1.5,0.032,-5.4*,-0.48
CC(C)(C)Cc1nc2ccccc2n1CCc1ccccc1,.,0.8,.,-4.3*,.
Cc1csc(NC(=O)CSc2nc3ccccc3s2)n1,.,1,.,-7*,.
CCCNC(=O)c1cccc(C(F)(F)F)c1,.,1,.,0.41,.
